Results taken from ChEMBL document CHEMBL3988442, “University of Dundee, Small-Polar-MMV Screening Library” (2021).

Molecular target: AMP-activated protein kinase, AMPK (Homo sapiens) (UniProt P54646+O43741+P54619+Q9UGJ0+Q9Y478+Q13131+Q9UGI9)
Test: AMP-dependent Kinase enzyme assay. An in vitro enzyme assay that detects ADP turnover that is directly proportional to AMPK activity. This uses naive AMPK that is activated during the assay with MK-8722
Assay type: functional
Parameters: scale not given: direction of the effect not stated beside the values
Details: 30 µM

Point of comparison: `CN(C)c1ccccc1C(=O)N1CCCC(c2cccc(C(=O)O)c2)C1` (stereo unspecified), Percent Effect 2.89%. Against it:
- CCc1nn(C)c(Cl)c1CN1CCCC2(CC1)CN(C)C(=O)O2 (stereo unspecified) — lower, -9.39%
- Clc1ccc(N2CCC(OCC3CCCCO3)CC2)nc1 (stereo unspecified) — higher, 3.4%
- Cc1nnc(CN(C)CC(=O)NC(C)(C)c2ccc(F)cc2)n1C — higher, 6.43%
- CC(Cn1ccnc1)NC(=O)NCCN1CCCCCC1=O (stereo unspecified) — lower, 0.204%
- Cc1cc(CN(C)C(=O)Nc2ccccc2C)no1 — higher, 9.79%
- N#Cc1ccc(CNCCc2cc(F)cc3c2OCOC3)cc1 — higher, 4.17%
- COc1ccc(C)nc1NC(=O)Cc1c(C)nn(C)c1C — lower, 2.12%
- O=C(C1CC1)N1CCCC(C2=Nc3ccccc3S(=O)(=O)N2)C1 (stereo unspecified) — higher, 24.4%
- CCc1onc(C)c1C(=O)N1CCN(c2ncc3c(n2)CCOC3)CC1 — higher, 13%
- Cc1noc(C)c1-c1n[nH]c2c1CN(S(=O)(=O)c1cccs1)CC2 — lower, 2.21%
- O=C(CC1CCCC1)NCCS(=O)(=O)N1CCN(c2ccccc2)CC1 — lower, -7.22%
- CC1CN(Cc2cccc(CNC3CCCC3)c2)CCO1 (stereo unspecified) — lower, 2.35%
- CN1C[C@@H]2CC[C@H](CC1=O)N2C(=O)c1ccc(-c2ccccc2)[nH]c1=O — higher, 12.5%
- CCOCCNC(=O)CCC1CCCO1 (stereo unspecified) — higher, 2.99%
- Cc1nsc(C(=O)NCCc2cccs2)n1 — lower, 1.77%
- Cc1[nH]c2c(F)cccc2c1CC(=O)NC1CCCCNC1=O (stereo unspecified) — higher, 10.4%
- Cc1ccc2c(c1)cc(CN1CC[C@](C)(O)[C@H](C)C1)n2C — higher, 9.89%
- O=C(Cn1ccc2ncccc2c1=O)N1CCCCC1 — lower, -2.48%
- O=C(CCOc1ccccc1F)N1CCOCC1 — lower, -12.5%
- Cc1ccc(-c2nc(C(=O)N(C)CC(=O)N3CCCC3)cs2)c(C)c1 — lower, 1.55%
